Data from PubChem BioAssay AID1878 (Sanford-Burnham Center for Chemical Genomics, 2009).
Among all 1,000 compounds or so, about 200 (20%) were called active. Only a sample is shown. Measured potencies and affinities stand elsewhere. A number with no mark means an inactive call. No stated cut-off is given here; in the data, active means inhibition above about 55%; inactive means the rest.

Molecular target: Dual specificity protein phosphatase 3 (Homo sapiens) (UniProt P51452)
Test: VHR1 phosphatase inhibitors, biochemical (AID 1878)
Details: recombinant VHR phosphatase, fluorogenic substrate; at 13.3 µM; stronger effect = higher value

Chain of Dual specificity protein phosphatase 3 (Homo sapiens) (P51452 whole entry, looked up): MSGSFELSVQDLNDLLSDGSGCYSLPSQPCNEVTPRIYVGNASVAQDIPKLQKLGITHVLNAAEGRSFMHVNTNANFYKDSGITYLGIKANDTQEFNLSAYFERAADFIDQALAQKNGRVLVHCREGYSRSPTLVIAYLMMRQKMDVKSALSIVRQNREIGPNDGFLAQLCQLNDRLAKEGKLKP

Row | Compound | inhibition
1 | CC(C)=C(NC(=O)c1ccccc1)C(=O)NCCc1nc2ccccc2[nH]1 | 26.9%
2 | Oc1cccc2ccc(/C=C/c3ccccc3Cl)nc12 | -3.4%
3 | Cc1cccc(NC(=O)COc2ccc(/C=C\c3[nH]c(=O)[nH]c(=O)c3[N+](=O)[O-])cc2)c1 | 98.7% (active)
4 | CCN(CC)CCC(=O)N1c2ccccc2CCc2ccc(NC(=O)OC(C)C)cc21 | 3.9%
5 | O=C(O)CC1OCC=C2CN3CCC45c6ccccc6NC4C1C2CC35 (stereo not drawn) | -2.6%
6 | CCCN1C2CCCC1CC(NC(=O)c1ccc(C(C)(C)C)cc1)C2 (stereo not drawn) | -2.3%
7 | Cn1nc(-c2ccc(C(=O)Nc3ccc(F)cc3)cc2)c2ccccc2c1=O | 96.2% (active)
8 | CCOC(=O)C1=C(N)Oc2ccc3ccccc3c2C1c1ccc(O)c(OC)c1 (stereo not drawn) | -1.4%
9 | Cc1cc(NC(=O)C2CCCCC2)ncc1NC(=O)c1ccccn1 | 9%
10 | O=C(Nc1cccc(O)c1)C1CC(c2cccc(Br)c2)=NO1 (stereo not drawn) | 6.5%
11 | O=C(c1cccc([N+](=O)[O-])c1)c1ccc2c(c1)C(=O)N(c1c[nH]c(=O)[nH]c1=O)C2=O | -0.9%
12 | Cc1cc(N2CCN(c3ncccn3)CC2)nc2c(C)cccc12 | 3.7%
13 | C=CCNC(=O)c1ccc(CN2CCC(Cc3ccccc3)CC2)cc1 | -11.1%
14 | CCn1c(SCC(=O)N2CCOCC2)nc2c(c1=O)SC(C)C2 (stereo not drawn) | -2.5%
15 | Cn1c(CNC(=O)CCNC(=O)c2cccc(Br)c2)cc(=O)n(C)c1=O | -19.2%
16 | Cc1ccc(S(=O)(=O)NC2CCCCCC2)cc1C(N)=O | -4.2%
17 | COc1ccc(NC(=S)NCCCN2CCCC2=O)c(OC)c1 | 47.4%
18 | CCc1ccc2nc(NC(=O)c3ccc4c(=O)[nH]c(CN5CCOCC5)nc4c3)sc2c1 | 66.5% (active)
19 | CCC1CCCCN1CCCNC(=O)c1ccc2c(c1)NC(=O)CN2C (stereo not drawn) | -26.5%
20 | CC(C)(C)SC(=O)C[C@@H]1NS(=O)(=O)OC2CCCCC21 (stereo partly drawn) | 24.7%

Row | Compound | inhibition
21 | CCC(CO)(CO)N(CC(=O)Nc1ccc(OC)cc1)CC(=O)Nc1ccc(OC)cc1 | 5.4%
22 | Nc1ccc2c(c1Cl)C(=O)c1ccc(N)c(Cl)c1C2=O | 99.8% (active)
23 | CCCCn1nc(NC(=O)CC(C)C)c2cc3cc(OC)ccc3nc21 | 2.1%
24 | N#C/C(=C\c1ccc(OCc2ccc(Br)cc2)cc1)C(=O)Nc1cccc(C(=O)O)c1 | 87.5% (active)
25 | Cn1nnc2cc(C(=O)Nc3ccccc3F)ccc21 | -4.2%
26 | CNS(=O)(=O)c1cn(CC(=O)NCc2ccc(N(C)C)cc2)cc1S(=O)(=O)NC | 5.7%
27 | CCN1CCN(C(CNS(=O)(=O)c2ccc(OC)c(C)c2)c2cccnc2)CC1 (stereo not drawn) | -7.5%
28 | O=C(O)C1Nc2c(O)cc(Cl)c([N+](=O)[O-])c2C2C=CCC12 (stereo not drawn) | 92.7% (active)
29 | CCOc1ccc(C(=O)Nc2cc3c(cc2N2CCCC2)n(CC)c(=O)n3CC)cc1OCC | -0.2%
30 | O=C1CCC(C(=O)N2CCCC2)CN1Cc1cccc(C(F)(F)F)c1 (stereo not drawn) | -14.6%
31 | CC1(C)CC(NS(=O)(=O)c2ccc(C(C)(C)C)cc2)CC(C)(C)N1 | 6.7%
32 | COc1ccc(OC)c(N/C(N)=N/c2nc(C)cc(C)n2)c1 | -19.2%
33 | CCOC(=O)c1sc2nc(C)nc(NCc3ccc(Cl)cc3)c2c1C | 0.5%
34 | CCOC(=O)C1(Cc2ccccc2)CCCN(C(=O)c2ccc(-n3ccnc3)cc2)C1 (stereo not drawn) | -9.5%
35 | COc1cc(CN2CCC(n3nccc3NC(=O)C3CCOC3)CC2)ccc1F (stereo not drawn) | -5.3%
36 | COc1ccc(OC)c(NC(=O)CCN2CCN(c3ccccc3OC)CC2)c1 | 6.9%
37 | O=C(N=C1SC2CS(=O)(=O)CC2N1c1ccc(F)cc1F)C1CC1 (stereo not drawn) | -8.3%
38 | O=C(CN1CCN(S(=O)(=O)c2ccc(Br)cc2)CC1)c1ccc(O)c(O)c1 | -4.1%
39 | CC(=O)c1ccc(OCC(=O)N2CCCC(Nc3ccc(C)c(C)c3)C2)cc1 (stereo not drawn) | 3.2%
40 | Cc1ccc2nc(NC(=O)CCCc3nc4ccccc4s3)sc2c1 | -0.6%

Row | Compound | inhibition
41 | O=C(NC1CC2CCC(C1)N2Cc1ccccc1)c1ccccc1Br (stereo not drawn) | -2.7%
42 | O=C(CNC(=O)c1ccco1)Nc1ccc(Br)cc1 | 7%
43 | Cc1ccc(C(C(=O)NC2CCCC2)N(Cc2ccc(F)cc2)C(=O)c2snc(C(N)=O)c2N)o1 (stereo not drawn) | 10.6%
44 | Cc1ccc(-n2cccc2/C=C2\C(=N)N3N=C(c4ccco4)SC3=NC2=O)cc1 | 98.9% (active)
45 | O=c1[nH]c(NCCO)nnc1Cc1ccccc1 | -18.8%
46 | CCC1CCCCN1CCCNC(=O)Cn1ncn2nc(-c3ccc(OC)cc3)cc2c1=O (stereo not drawn) | -4%
47 | S=C(c1ccc(OCc2ccccc2)cc1)N1CCCC1 | 7.3%
48 | CC1(C)CC(NC(=S)Nc2ccc(S(N)(=O)=O)cc2)CC(C)(C)N1 | 58.2% (active)
49 | COc1cc(CN2CCN(CC3CC3)CC2CCO)cc(OC)c1 (stereo not drawn) | -3.6%
50 | Cc1c(C)c2ccc(OCC(=O)NCCCn3ccnc3)c(C)c2oc1=O | -9.5%
51 | COc1ccc(N=C2C(=O)Nc3ccc(C)c(Br)c32)cc1 | 7.8%
52 | COc1ccccc1C(=O)NNC(=O)CCN1C(=O)/C(=C\c2ccccc2)SC1=S | 38.1%
53 | Oc1ccc(NCc2ccc(OCc3ccccc3)cc2)cc1 | -5.6%
54 | COc1ccc(S(=O)(=O)N2CCCC(C(=O)NCC3CCCO3)C2)cc1C (stereo not drawn) | -4.1%
55 | Cc1oc(-c2ccc(Cl)cc2)nc1CS(=O)CC(=O)NCCN1CCCCCC1 (stereo not drawn) | -27.9%
56 | Cc1c(C)c2cc(Cl)c(OCC(=O)NC3CC(C)(C)NC(C)(C)C3)cc2oc1=O | -11.9%
57 | COc1ccc(CN(C)C(=O)c2cccc(NS(=O)(=O)c3ccccc3)c2)cc1F | 6%
58 | CC(=O)NCCC(=O)N(C)CC1CCN(CCc2cccc(C(F)(F)F)c2)CC1 | -21.4%
